Drawing on PubChem BioAssay (EPA / NIEHS), this text covers AC50 and outcome for four molecules.

Test [1] has as its target Glucocorticoid receptor (Homo sapiens) (UniProt P04150). Nature of the test: NVS_NR_hGR: NovaScreen (NVS) Nuclear Receptor Binding Assay for human Glucocorticoid Receptor (GR) (AID 2283363).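 Further: activity is loss of specific radioligand binding signal relative to DMSO.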 In outline:
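Filter scintillation readout of tritiated/iodinated radioligand displaced by test chemical; cell-free extracted protein; 16 h. DMSO = negative control/baseline. Duplicate single-point 25 uM screen, then concentration-response on actives.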

A short description of test [2]: CCTE_Shafer_MEA_acute_AB: CCTE's Alamar Blue Assay for Cytotoxicity in the Neural Acute Assay, Shafer Lab (AID 2284069).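 Further: active compounds lower the viability signal compared with DMSO wells.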 In outline:
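Cytotoxicity endpoint for acute MEA exposures of primary rat cortical neurons on day 13 or 15. Resazurin reduction is read fluorescently at 544/590 nm, with DMSO as the negative-control baseline.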

Test [3] has as its target mouse Estrogen Receptor alpha (Era), Esr1 (gene 13982) (UniProt P19785). Nature of the test: NVS_NR_mERa: NovaScreen (NVS) Nuclear Receptor Binding Assay for mouse Estrogen Receptor alpha (Era) (AID 2283378).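 Further: hit means loss of bound radioligand signal relative to DMSO.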 In outline: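 Test chemicals competed against a specific radioligand for binding to cell-free mouse Era. Duplicate wells at 25 uM were read 18 hours later by filter-based radiodetection, with loss of signal against DMSO scored as activity.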

Test [4] relates to zebrafish Estrogen Receptor (ESR2B), gene 317733. Nature of the test: ATG_zfER2b_XSP1: Attagene TRANS-FACTORIAL Multi-Species (XSP1) HepG2 Assay for zebrafish Estrogen Receptor (ESR2B) (AID 2283773). In outline:
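Multiplexed TRANS format in transfected HepG2 liver cells, chimeric NR-Gal4 from zebrafish ESR2B. 24 h dosing; medium contains 3 nM 6-alpha-fluorotestosterone. mRNA induction by RT-PCR/CE, positive direction vs DMSO.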

Test [5] is described as follows: ATG_M_06_XSP1: Attagene TRANS-FACTORIAL Multi-Species (XSP1) HepG2 Assay for M06 Transcription Factor (Internal Marker) (AID 2283790). In outline:
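This background-control readout tracks M06 reporter mRNA, measured by RT-PCR and capillary electrophoresis. HepG2 cells transiently carrying the GAL4-UAS reporter panel were dosed for 24 h with 3 nM 6-alpha-fluorotestosterone added for partial AR stimulation; increases were scored relative to DMSO.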

Test [6] is described as follows: ATG_M_61_XSP1: Attagene TRANS-FACTORIAL Multi-Species (XSP1) HepG2 Assay for M61 Transcription Factor (Internal Marker) (AID 2283797). In outline: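 Background-control readout: reporter transcripts measured by RT-PCR and capillary electrophoresis 24 h after dosing transiently transfected HepG2 multi-reporter cells, with 3 nM 6-alpha-fluorotestosterone present. Fitted in the positive direction relative to DMSO.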

A short description of test [7]: ATG_XTT_Cytotoxicity_XSP1: Cytotoxicity Assessment in the Attagene TRANS-FACTORIAL Multi-Species (XSP1) HepG2 Assay (AID 2283810). In outline: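 XTT viability readout taken at 24 hours post-dosing in HepG2 liver cells co-treated with 3 nM 6-alpha-fluorotestosterone. Signal loss relative to DMSO controls reflects cytotoxicity.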
Test [8] in a line: ATG_M_06_XSP2: Attagene TRANS-FACTORIAL Multi-Species (XSP2) HepG2 Assay for M06 Transcription Factor (Internal Marker) (AID 2283811).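 Further: hits are increases in signal above the DMSO baseline.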 In outline:
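Readout: fluorescent reporter-mRNA peaks by capillary electrophoresis after RT-PCR and HpaI digest, scored upward relative to DMSO. Transfected HepG2, 24 h chemical exposure, with 3 nM 6-alpha-fluorotestosterone and 1.5 nM norgestrel added.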

Test [9] has as its target GAL4 Transcription Factor (Internal Marker), GAL4 (gene 855828) (UniProt P04386). Nature of the test: ATG_GAL4_XSP2: Attagene TRANS-FACTORIAL Multi-Species (XSP2) HepG2 Assay for GAL4 Transcription Factor (Internal Marker) (AID 2283814).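 Further: GAL4 reporter mRNA background control in MRTU transfected cells not a receptor target.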 In outline:
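Background-control readout: gain-of-signal fitted against DMSO. After 24 h exposure of transfected HepG2 (MRTU, GAL4-UAS reporters; 3 nM 6-alpha-fluorotestosterone, 1.5 nM norgestrel present), transcripts quantified by RT-PCR and capillary electrophoresis fluorescence.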

The target of test [10] is chicken Estrogen Receptor (ERa), ESR1 (gene 396099) (UniProt P06212). Nature of the test: ATG_chERa_XSP2: Attagene TRANS-FACTORIAL Multi-Species (XSP2) HepG2 Assay for chicken Estrogen Receptor (ERa) (AID 2283817).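 Further: actives raise reporter signal above DMSO so AC50 reflects ER activation.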 In outline:
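Readout: fluorescent reporter-transcript fragments resolved by capillary electrophoresis after RT-PCR and HpaI cut. Chicken ERa-Gal4 fusion in transiently transfected HepG2, dosed for 24 h; activity taken as increase over DMSO baseline.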

Test [11] addresses Peroxisome proliferator-activated receptor gamma (Homo sapiens) (UniProt P37231). Nature of the test: ATG_hPPARg_XSP2: Attagene TRANS-FACTORIAL Multi-Species (XSP2) HepG2 Assay for human Peroxisome Proliferator-activated Receptor gamma (PPARg) (AID 2283829).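 Further: actives raise reporter mRNA above DMSO so AC50 reflects PPARg activation.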 In outline: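 Multiplexed transactivation in transfected HepG2 liver cells. Gal4-chimeric receptor activity reported as induced reporter transcript after 24 h.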

The target of test [12] is mouse Peroxisome Proliferator-activated Receptor gamma (PPARg), Pparg (gene 19016) (UniProt P37238). Nature of the test: ATG_mPPARg_XSP2: Attagene TRANS-FACTORIAL Multi-Species (XSP2) HepG2 Assay for mouse Peroxisome Proliferator-activated Receptor gamma (PPARg) (AID 2283830).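 Further: hits are gains in reporter mRNA above DMSO so AC50 marks activation.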 In outline:
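Multiplexed TRANS reporter readout: after 24 h chemical exposure of transfected HepG2 cells (with 3 nM 6-alpha-fluorotestosterone, 1.5 nM norgestrel present), RNA reverse-transcribed, amplified, 6-FAM-labelled and resolved by capillary electrophoresis; mouse PPARg-Gal4 induction scored against DMSO.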

Test [13] concerns zebrafish Peroxisome Proliferator-activated Receptor gamma (PPARg), gene 557037. Nature of the test: ATG_zfPPARg_XSP2: Attagene TRANS-FACTORIAL Multi-Species (XSP2) HepG2 Assay for zebrafish Peroxisome Proliferator-activated Receptor gamma (PPARg) (AID 2283833).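 Further: reporter mRNA from a zebrafish PPARg GAL4 chimera measured by RT-PCR and capillary electrophoresis; actives increase reporter signal over DMSO so AC50 reflects activation.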 In outline:
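Cell-based transactivation of a chimeric zebrafish PPARg-GAL4 receptor was assessed in transiently transfected HepG2 cells after 24 h of treatment. Reporter mRNA induction, detected fluorescently after RT-PCR, was analysed in the positive direction against DMSO.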

Test [14] in a line: ATG_M_61_XSP2: Attagene TRANS-FACTORIAL Multi-Species (XSP2) HepG2 Assay for M61 Transcription Factor (Internal Marker) (AID 2283835; active means hit-call score of the fitted dose curve at least 0.9, where 1 is the maximum; inactive means score below 0.9;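 further: active means a rise in signal above the DMSO baseline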). In outline:
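Transient MRTU transfection of human HepG2; 24 h chemical dosing with 3 nM 6-alpha-fluorotestosterone + 1.5 nM norgestrel added for AR stimulation. RNA isolated, RT, PCR, FAM-labelled, HpaI cut, CE read. Positive direction vs DMSO.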

In test [15] the target is Sodium channel protein type 1 subunit alpha (Rattus norvegicus) (UniProt P04774). Nature of the test: NVS_IC_rNaCh_site2: NovaScreen (NVS) Ion Channel Assay for rat Sodium Channel, Site 2 (NaCh) (AID 2283322).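 Further: hit means loss of radioligand binding signal relative to DMSO so AC50 marks displacement.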 In outline:
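Initial duplicate single-point testing at 25 uM, followed by concentration-response runs for actives. Binding of radioligand to rat forebrain membranes quantified after 1 h via filter-based radiodetection.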

Test [16] can be described thus: CEETOX_H295R_11DCORT_noMTC: CeeTox H295R High-throughput Steroidogenesis Assay for 11-Deoxycortisol (11DCORT), maximum tolerated concentration (MTC) filtered results only (AID 2283911; active means hit-call score of the fitted dose curve at least 0.9, where 1 is the maximum; inactive means score below 0.9). Conditions: actives raise or lower the signal. In outline: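 Readout is 11-deoxycortisol in culture medium by reverse-phase HPLC with MS/MS, after 48 h chemical treatment of forskolin-primed H295R cells. Values are relative to DMSO and unfiltered for cytotoxicity.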

Test [17] in a line: CEETOX_H295R_OHPREG_noMTC: CeeTox H295R High-throughput Steroidogenesis Assay for OH-Pregnenolone (OHPREG), maximum tolerated concentration (MTC) filtered results only (AID 2283912; active means hit-call score of the fitted dose curve at least 0.9, where 1 is the maximum; inactive means score below 0.9). As to conditions: actives raise or lower the signal. In outline:
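H295R; 10 uM forskolin 48 h pre-stim; test cpd in DMSO (0.1% final) 48 h; media MTBE-extracted, HPLC-MS/MS for OH-pregnenolone; bidirectional fit vs DMSO; no MTC (MTT) filtering.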

Test [18] in a line: CEETOX_H295R_OHPROG_noMTC: CeeTox H295R High-throughput Steroidogenesis Assay for OH-Progesterone (OHPROG), maximum tolerated concentration (MTC) filtered results only (AID 2283914; active means hit-call score of the fitted dose curve at least 0.9, where 1 is the maximum; inactive means score below 0.9). As to conditions: actives raise or lower the signal. In outline:
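Medium hormone measured by reverse-phase C18 HPLC with positive electrospray MS/MS after MTBE liquid-liquid extraction. Cells had 48 h forskolin (10 uM) prestimulation, then 48 h chemical dosing. Gain or loss of signal fitted relative to DMSO baseline.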

Test [19] is described as follows: CEETOX_H295R_ANDR_noMTC: CeeTox H295R High-throughput Steroidogenesis Assay for Androstenedione (ANDR), maximum tolerated concentration (MTC) filtered results only (AID 2283915; active means hit-call score of the fitted dose curve at least 0.9, where 1 is the maximum; inactive means score below 0.9). Conditions: actives raise or lower the signal. In outline: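 Androstenedione secreted into medium was measured by LC-MS/MS after MTBE extraction. Human adrenal H295R cells received 10 uM forskolin for 48 h before 48 h chemical exposure (0.1% DMSO). Gain or loss fitted against DMSO, including concentrations above the MTT-derived MTC.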

Test [20] can be described thus: CEETOX_H295R_CORTISOL_noMTC: CeeTox H295R High-throughput Steroidogenesis Assay for Cortisol, maximum tolerated concentration (MTC) filtered results only (AID 2283916; active means hit-call score of the fitted dose curve at least 0.9, where 1 is the maximum; inactive means score below 0.9). Conditions: actives raise or lower the signal. In outline:
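H295R human adrenal cells prestimulated 48 h with 10 uM forskolin, then exposed 48 h to chemical in 0.1% DMSO; cortisol in medium quantified by HPLC-MS/MS; bidirectional fit vs DMSO baseline, concentrations not MTT-filtered for MTC.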

Inconclusive results are not listed. The source made the active and inactive calls. How the source made its calls, unless noted: active means hit-call score of the fitted dose curve at least 0.9, where 1 is the maximum; inconclusive means response in the unintended direction; inactive means score below 0.9.

Sequence of GAL4 Transcription Factor (Internal Marker), GAL4 (gene 855828) (P04386 whole entry, looked up, the tested form may be a part): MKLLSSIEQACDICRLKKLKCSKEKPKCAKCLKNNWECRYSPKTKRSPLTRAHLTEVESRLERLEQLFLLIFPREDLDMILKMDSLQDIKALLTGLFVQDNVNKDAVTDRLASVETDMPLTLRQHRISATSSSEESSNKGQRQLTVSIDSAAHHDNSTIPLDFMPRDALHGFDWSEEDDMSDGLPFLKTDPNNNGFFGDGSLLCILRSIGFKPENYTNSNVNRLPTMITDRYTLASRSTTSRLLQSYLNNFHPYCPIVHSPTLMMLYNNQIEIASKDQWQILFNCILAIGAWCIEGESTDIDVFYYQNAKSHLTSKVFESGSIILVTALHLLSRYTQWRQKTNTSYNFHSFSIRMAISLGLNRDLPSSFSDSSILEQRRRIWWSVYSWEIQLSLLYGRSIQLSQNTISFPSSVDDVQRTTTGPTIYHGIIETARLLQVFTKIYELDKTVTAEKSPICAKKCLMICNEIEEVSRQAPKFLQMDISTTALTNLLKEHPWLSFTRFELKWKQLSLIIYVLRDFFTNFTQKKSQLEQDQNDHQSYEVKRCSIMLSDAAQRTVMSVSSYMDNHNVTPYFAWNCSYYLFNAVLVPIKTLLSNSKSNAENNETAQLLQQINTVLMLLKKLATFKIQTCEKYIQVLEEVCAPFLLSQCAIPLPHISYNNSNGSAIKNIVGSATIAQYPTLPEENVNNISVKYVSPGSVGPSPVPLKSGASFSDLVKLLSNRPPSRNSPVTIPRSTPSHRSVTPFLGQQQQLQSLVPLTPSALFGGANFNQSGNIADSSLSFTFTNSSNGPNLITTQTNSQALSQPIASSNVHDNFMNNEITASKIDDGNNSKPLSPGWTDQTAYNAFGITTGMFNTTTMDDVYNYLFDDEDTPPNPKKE
Sequence of Peroxisome proliferator-activated receptor gamma (Homo sapiens) (P37231 whole entry, looked up, the tested form may be a part): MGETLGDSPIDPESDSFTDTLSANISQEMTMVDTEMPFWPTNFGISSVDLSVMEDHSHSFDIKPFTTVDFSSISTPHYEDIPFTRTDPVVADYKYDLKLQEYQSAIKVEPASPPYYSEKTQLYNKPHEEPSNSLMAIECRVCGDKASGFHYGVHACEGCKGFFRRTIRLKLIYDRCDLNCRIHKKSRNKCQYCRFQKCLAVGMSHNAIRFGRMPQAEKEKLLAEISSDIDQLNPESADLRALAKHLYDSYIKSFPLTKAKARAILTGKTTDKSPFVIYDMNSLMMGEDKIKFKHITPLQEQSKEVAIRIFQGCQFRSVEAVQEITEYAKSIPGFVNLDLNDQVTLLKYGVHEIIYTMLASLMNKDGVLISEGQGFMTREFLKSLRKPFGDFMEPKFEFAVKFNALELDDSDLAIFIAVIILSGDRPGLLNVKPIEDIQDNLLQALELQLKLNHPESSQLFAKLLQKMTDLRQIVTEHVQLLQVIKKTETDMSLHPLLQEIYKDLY
Sequence of mouse Estrogen Receptor alpha (Era), Esr1 (gene 13982) (P19785 whole entry, looked up): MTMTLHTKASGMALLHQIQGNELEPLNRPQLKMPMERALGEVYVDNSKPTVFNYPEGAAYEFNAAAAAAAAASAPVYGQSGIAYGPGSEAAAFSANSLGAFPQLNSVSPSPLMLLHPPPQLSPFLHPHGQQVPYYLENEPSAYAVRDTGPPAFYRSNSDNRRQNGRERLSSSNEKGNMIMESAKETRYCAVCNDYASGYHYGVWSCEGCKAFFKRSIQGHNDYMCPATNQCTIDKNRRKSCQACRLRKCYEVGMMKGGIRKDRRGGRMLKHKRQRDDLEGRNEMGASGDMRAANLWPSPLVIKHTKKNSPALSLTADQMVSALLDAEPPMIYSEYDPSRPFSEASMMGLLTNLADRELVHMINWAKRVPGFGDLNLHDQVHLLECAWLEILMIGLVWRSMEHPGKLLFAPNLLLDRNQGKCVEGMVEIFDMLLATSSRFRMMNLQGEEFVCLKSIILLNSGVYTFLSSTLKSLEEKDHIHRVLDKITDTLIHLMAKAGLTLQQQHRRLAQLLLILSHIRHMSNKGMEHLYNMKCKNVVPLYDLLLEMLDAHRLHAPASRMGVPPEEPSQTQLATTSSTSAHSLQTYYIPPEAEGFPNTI
Sequence of Glucocorticoid receptor (Homo sapiens) (P04150 whole entry, looked up): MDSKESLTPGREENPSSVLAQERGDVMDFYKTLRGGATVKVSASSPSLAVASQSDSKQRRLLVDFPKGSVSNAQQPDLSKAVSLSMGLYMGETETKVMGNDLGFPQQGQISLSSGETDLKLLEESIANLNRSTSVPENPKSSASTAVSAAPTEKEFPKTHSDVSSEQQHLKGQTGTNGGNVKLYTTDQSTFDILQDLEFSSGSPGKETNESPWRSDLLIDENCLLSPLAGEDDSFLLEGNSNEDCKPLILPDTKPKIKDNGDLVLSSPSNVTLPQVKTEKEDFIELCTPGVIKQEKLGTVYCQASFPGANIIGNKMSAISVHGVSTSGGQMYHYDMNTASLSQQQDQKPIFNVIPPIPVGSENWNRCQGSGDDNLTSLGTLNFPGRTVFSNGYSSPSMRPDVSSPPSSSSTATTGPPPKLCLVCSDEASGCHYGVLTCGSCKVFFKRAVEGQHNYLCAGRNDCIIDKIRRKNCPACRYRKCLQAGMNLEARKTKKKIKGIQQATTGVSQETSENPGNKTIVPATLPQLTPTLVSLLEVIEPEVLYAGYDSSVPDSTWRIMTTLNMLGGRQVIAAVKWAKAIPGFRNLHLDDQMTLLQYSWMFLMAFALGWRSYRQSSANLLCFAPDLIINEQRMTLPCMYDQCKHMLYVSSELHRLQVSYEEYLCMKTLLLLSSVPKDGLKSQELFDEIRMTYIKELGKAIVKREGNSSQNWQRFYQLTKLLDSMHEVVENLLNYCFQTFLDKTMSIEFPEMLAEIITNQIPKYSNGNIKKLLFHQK
Sequence of chicken Estrogen Receptor (ERa), ESR1 (gene 396099) (P06212 whole entry, looked up, the tested form may be a part): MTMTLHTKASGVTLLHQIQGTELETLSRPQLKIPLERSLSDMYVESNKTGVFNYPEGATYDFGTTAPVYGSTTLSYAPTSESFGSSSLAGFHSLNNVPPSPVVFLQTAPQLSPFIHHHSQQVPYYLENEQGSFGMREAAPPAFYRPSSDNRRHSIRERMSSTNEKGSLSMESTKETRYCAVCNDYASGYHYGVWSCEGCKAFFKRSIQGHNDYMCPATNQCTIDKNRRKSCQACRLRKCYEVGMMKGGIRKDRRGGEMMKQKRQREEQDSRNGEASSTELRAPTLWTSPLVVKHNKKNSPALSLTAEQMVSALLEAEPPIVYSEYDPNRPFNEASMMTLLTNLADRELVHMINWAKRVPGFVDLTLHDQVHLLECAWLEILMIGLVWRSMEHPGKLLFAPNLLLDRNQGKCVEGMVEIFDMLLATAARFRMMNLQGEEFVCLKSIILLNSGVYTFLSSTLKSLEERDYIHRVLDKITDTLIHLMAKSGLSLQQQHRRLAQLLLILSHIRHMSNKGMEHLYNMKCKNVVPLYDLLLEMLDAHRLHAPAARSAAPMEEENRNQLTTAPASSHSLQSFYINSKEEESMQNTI
Sequence of mouse Peroxisome Proliferator-activated Receptor gamma (PPARg), Pparg (gene 19016) (P37238 whole entry, looked up, the tested form may be a part): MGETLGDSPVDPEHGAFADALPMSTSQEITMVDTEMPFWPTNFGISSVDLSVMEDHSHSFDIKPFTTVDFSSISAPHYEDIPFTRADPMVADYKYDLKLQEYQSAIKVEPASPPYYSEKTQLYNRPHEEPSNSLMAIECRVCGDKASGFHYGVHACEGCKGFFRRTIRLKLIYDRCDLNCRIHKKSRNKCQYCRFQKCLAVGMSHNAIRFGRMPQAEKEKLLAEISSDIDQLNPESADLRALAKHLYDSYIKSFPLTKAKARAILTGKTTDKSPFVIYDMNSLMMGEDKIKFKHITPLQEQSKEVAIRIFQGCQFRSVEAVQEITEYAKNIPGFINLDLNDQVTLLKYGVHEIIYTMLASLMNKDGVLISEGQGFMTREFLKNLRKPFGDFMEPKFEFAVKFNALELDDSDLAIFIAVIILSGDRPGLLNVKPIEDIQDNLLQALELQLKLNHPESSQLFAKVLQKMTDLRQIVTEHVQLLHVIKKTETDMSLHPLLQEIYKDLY

Consider `O=c1c2ccccc2c(=O)c2c1cc(Cl)c1[nH]c3c([nH]c12)c(Cl)cc1c(=O)c2ccccc2c(=O)c13`, for which the AC50 in test [1] was 12.9 µM (active). For the same molecule, in test [2], the molecule was called inactive.
On to `O=[N+]([O-])c1cc(C(F)(F)F)c(Cl)c([N+](=O)[O-])c1Cl`, for which, in test [3], the molecule was called inactive.
In the case of `CC(=O)c1cc2c(cc1C)C(C)(C)C(C)CC2(C)C` (stereo not given), the results for the AC50 in [4], in test [11] and in [12] were 25.5 µM (active), 41.9 µM (active) and 49.4 µM (active), respectively. For the same molecule, the result in test [5], in test [6], in test [7], in test [8], in test [9] and in test [10] was inactive. Further, the call in [13] and in test [14] was inactive.
Turning to `C[C@]12CC[C@H](O)C[C@H]1CC[C@@H]1[C@@H]2C[C@@H](O)[C@]2(C)[C@@H](C3=CC(=O)OC3)CC[C@]12O`, in test [15], the result was inactive. Also, the half-maximal activity concentration (AC50) was 5.79 µM (active) in [16]; 1.28 µM (active) in test [17]; 5.47 µM (active) in test [18]; 5.44 µM (active) in test [19]; 4.34 µM (active) in test [20].
